Molecules are shown by their SMILES. Unmarked numbers belong to inactive results. Inconclusive results are not listed. Active and inactive are the calls of the source. Unless noted, calls follow the shape of the dose curve; as a rule, active = well fitted curve in either direction with a large enough effect (not every such curve was filed as active); inconclusive = small, poorly fitted or top-dose-only effect, or another doubt; inactive = flat fitted curve, though single readings scatter.

Test [1] deals with Lysosomal acid glucosylceramidase (Homo sapiens) (UniProt P04062). Description: Glucocerebrosidase-p2 (AID 348; in the data active = potency below about 10 µM; also: potency is read from the fitted curve at half-maximal effect). The conditions noted are these: purified GBA, blue fluorogenic substrate, 40 min. The gist of the method:
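Normal human glucocerebrosidase (0.2 nM) with blue fluorogenic substrate (80 uM final) in citrate/phosphate pH 5.9 with 10mM sodium taurocholate, 0.01% tween-20; 40 min RT, NaOH/glycine stop; fluorescence Ex 365/Em 440; AC50 from a titration from 0.6 nM upwards.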

The nature of test [2]: AP1 Signaling Pathway (AID 357).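 Also: ME-180 reporter cells stimulated with EGF at its EC50 level; % is scaled to controls: 0 for no effect and ±100 for the full control effect.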 The conditions noted are these: ME-180 AP-1-bla reporter, EGF-induced, beta-lactamase ratio, 5 h; at 7.69 µM (top of the series) unless noted. The gist of the method:
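In this screen, ME-180 cells in Opti-MEM with 0.5% dialyzed FBS received EC50 EGF and compound titrations for 5 h. AP-1 reporter beta-lactamase was detected via CCF4 ratio, giving AC50 for positive and negative modulators.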

The target in test [3] is Cytochrome P450 1A2 (Homo sapiens) (UniProt P05177). Description: p450-cyp1a2 (AID 410; calls by dose curve; also: potency is read from the fitted curve at half-maximal effect;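 as to activity change, negative = inhibition: -100% = full effect of reference inhibitor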). The conditions noted are these: recombinant CYP1A2, luciferin-ME demethylation, luminescence; series mostly up to 11.4 µM. The essentials:
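Luminescent demethylation readout: Luciferin-ME (100uM, equal to Km) turned over by 20nM CYP1A2 for 60 min at room temperature after NADPH regeneration addition, following 10 min compound preincubation. Normalization used 57 uM furafylline as full inhibition.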

The nature of test [4]: NFAT Signaling Pathway (AID 444).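 Also: carbachol stimulus at about its EC50 of 1 µM final; % is scaled to controls: 0 for no effect and ±100 for the full control effect.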 As to conditions: Jurkat NFAT-bla M1, carbachol, beta-lactamase ratio, 5 h; at 7.69 µM (top of the series) unless noted. The essentials:
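Read-out: CCF4 FRET ratio (460 nm/530 nm) after 1 h RT dye loading, used for %activity and AC50 from titration series. Cells: Jurkat NFAT-β-lactamase/M1 line, treated with compound plus 1 uM carbachol for 5 h, 37 °C.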

Test [5] can be described thus: Stat Signaling Pathway (AID 446).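 Also: ME-180 cervical cancer cells given 40 pM IL-6 alongside compound; SIE-controlled beta-lactamase reporter measured as 460/530 nm FRET emission ratio; % is scaled to controls: 0 for no effect and ±100 for the full control effect.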 As to conditions: ME-180 (cervical carcinoma) SIE beta-lactamase reporter, IL-6 stimulated, 5 h; at 7.69 µM (top of the series) unless noted. The essentials:
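Normalization used AC90 stimulation (300 pM IL-6) and AC90 inhibition (125 nM pan-JAK inhibitor at 40 pM IL-6). The underlying signal is SIE-driven beta-lactamase in ME-180 cells after 5 h IL-6 exposure with compound.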

Test [6] addresses Glucocorticoid receptor (Homo sapiens) (UniProt P04150). Description: GR-GFP Redistribution (AID 450;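 active = compounds whose dose series gives a full or clear partial fitted curve of increased nuclear translocation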; also: potency is read from the fitted curve at half-maximal effect). As to conditions: U2OS GR-GFP nuclear translocation, laser cytometry, 2 h.
The target is the same in test [7]. Description: GR-EFC Redistribution (AID 451; calls by dose curve; also: potency is read from the fitted curve at half-maximal effect). The conditions noted are these: CHO-K1 GR-EFC translocation, beta-gal luminescence, 2 h. The gist of the method:
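Translocation of GR-ED fusion to nuclear EA restores b-gal, read by luminescence after 1 h room-temperature detection. Engineered CHO-K1 biosensor cells, 1,000/well, exposed 2 h at 37 C to titrations up to 46 uM final.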

The target of test [8] is Mitogen-activated protein kinase 10 (Mus musculus) (UniProt Q61831). Description: JNK3 AlphaScreen Assay (AID 530).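 Also: kinase came from lysate of stimulated human HepG2 cells; signal reports phosphorylation of biotinylated GST-cJun 1-79 at Ser73 with 10 µM ATP; % is scaled to controls: 0 for no effect and ±100 for the full control effect.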 The conditions noted are these: JNK3 lysate, c-Jun phosphorylation; series mostly up to 11.4 µM. The gist of the method: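 qHTS titrations with 15 min compound pre-incubation before adding ATP (10 uM final). Read-out: AlphaScreen of Ser73-phosphorylated biotin-GST-cJun using HepG2 lysate JNK3 activated by IL-1β and TNFα.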

Test [9] concerns the target 3',5'-cyclic-AMP phosphodiesterase 4B (Homo sapiens) (UniProt Q07343). Description: qHTS Assay for Inhibitors of PDE-IV (AID 607; active = well fitted activation curve with a large enough effect in the main read-out, with a control signal flat, not every such curve was filed as active; also: % of control where 0% means no effect). As to conditions: HEK293 ACTOne CNG channel cells, membrane potential fluorescence; series mostly up to 22.9 µM. The gist of the method:
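HEK293 ACTOne cells with CNG channel (1000/well), endogenous PDE4; membrane potential dye, compounds up to 22.9 uM final. Fluorescence Ex 535/Em 590; RO 20-1724 (100 uM final) as reference.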
Background: In qHTS, concentration-response curves come from the screen itself.

Test [10] deals with Cytochrome P450 3A4 (Homo sapiens) (UniProt P08684). Description: qHTS Assay for Inhibitors and Substrates of Cytochrome P450 3A4 (AID 884; active = well fitted curve in the direction sought with a large enough effect; an effect the other way counts as inactive or inconclusive; also: potency is read from the fitted curve at half-maximal effect; nearly all actives have a fitted effect of over 50% in size). As to conditions: recombinant CYP3A4, Luciferin-PPXE luminescence; series mostly up to 57.1 µM. The essentials:
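Luminescent readout of luciferin produced by CYP3A4 (20 nM) dealkylation of Luciferin-PPXE, 25 uM (its KM). NADPH-driven reaction ran 60 min at RT after 10 min compound preincubation; data scaled to 57 uM ketoconazole as 100% inhibition.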

For test [11] the target is unchanged. Description: qHTS Assay for Activators of Cytochrome P450 3A4 (AID 885; active = well fitted curve in the direction sought with a large enough effect; an effect the other way counts as inactive or inconclusive; also: nearly all actives have a fitted effect of over 65% in size). The conditions noted are these: recombinant CYP3A4, Luciferin-PPXE luminescence, 60 min; series mostly up to 11.4 µM. The gist of the method: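 Human CYP3A4 dealkylates Luciferin-PPXE to luciferin, which luciferase detection converts to light. Substrate was at its KM (25uM), buffer 200mM KPO4, reaction 60 min at RT.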

The target in test [12] is Cytochrome P450 2D6 (Homo sapiens) (UniProt P10635). Description: qHTS Assay for Inhibitors and Substrates of Cytochrome P450 2D6 (AID 891; active = well fitted curve in the direction sought with a large enough effect; an effect the other way counts as inactive or inconclusive; also: potency is read from the fitted curve at half-maximal effect; nearly all actives have a fitted effect of over 60% in size). As to conditions: recombinant CYP2D6, luciferin-ME EGE luminescence; series mostly up to 11.4 µM. The essentials: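 Luminescent read-out of luciferin formed by 5 nM human CYP2D6 demethylating 30 uM Luciferin-ME EGE (Km level) over 60 min at room temperature after NADPH regeneration addition. Data normalized to full inhibition by 1.43 uM quinidine.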
Cytochrome P450 2D6 (Homo sapiens), sequence (P10635 whole entry, looked up): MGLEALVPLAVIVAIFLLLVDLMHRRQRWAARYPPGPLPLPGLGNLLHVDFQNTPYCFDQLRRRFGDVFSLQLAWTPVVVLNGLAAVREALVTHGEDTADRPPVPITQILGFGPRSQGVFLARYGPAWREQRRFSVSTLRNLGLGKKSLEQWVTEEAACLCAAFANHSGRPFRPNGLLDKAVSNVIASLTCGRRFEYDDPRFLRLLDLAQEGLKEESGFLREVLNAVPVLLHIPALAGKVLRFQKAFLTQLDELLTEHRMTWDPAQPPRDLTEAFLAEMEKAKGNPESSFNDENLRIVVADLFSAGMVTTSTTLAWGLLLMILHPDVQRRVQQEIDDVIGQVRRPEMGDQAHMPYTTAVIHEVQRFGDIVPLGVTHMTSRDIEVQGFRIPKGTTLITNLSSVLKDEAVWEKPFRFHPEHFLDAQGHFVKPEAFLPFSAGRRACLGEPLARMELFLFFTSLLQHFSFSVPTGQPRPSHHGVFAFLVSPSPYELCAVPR

The target of test [13] is Cytochrome P450 2C19 (Homo sapiens) (UniProt P33261). Description: qHTS Assay for Inhibitors and Substrates of Cytochrome P450 2C19 (AID 899; active = well fitted curve in the direction sought with a large enough effect; an effect the other way counts as inactive or inconclusive; also: potency is read from the fitted curve at half-maximal effect; nearly all actives have a fitted effect of over 60% in size). As to conditions: recombinant CYP2C19, luciferin-H EGE luminescence; series mostly up to 11.4 µM. The essentials:
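Luminescence readout of luciferin formed from 10uM Luciferin-H EGE (KM level) by 5 nM CYP2C19 in 50mM KPO4. 60 min NADPH-driven reaction at 37C after 10 min compound preincubation; data scaled to 57uM ketoconazole inhibition.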

Cytochrome P450 1A2 (Homo sapiens), sequence (P05177 whole entry, looked up): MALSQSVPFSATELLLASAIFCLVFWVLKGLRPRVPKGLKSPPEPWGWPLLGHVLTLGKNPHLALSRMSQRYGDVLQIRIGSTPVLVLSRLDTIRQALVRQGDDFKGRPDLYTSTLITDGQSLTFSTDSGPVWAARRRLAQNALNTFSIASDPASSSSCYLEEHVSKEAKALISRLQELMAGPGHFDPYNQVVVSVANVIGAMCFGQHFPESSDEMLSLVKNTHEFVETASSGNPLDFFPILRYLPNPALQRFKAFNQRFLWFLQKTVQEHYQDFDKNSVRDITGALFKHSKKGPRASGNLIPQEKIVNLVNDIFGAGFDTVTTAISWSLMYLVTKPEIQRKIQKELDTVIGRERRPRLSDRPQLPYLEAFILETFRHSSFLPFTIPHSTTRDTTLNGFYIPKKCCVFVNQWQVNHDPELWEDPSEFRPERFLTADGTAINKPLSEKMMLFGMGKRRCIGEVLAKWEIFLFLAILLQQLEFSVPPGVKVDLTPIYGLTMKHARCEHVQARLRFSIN
Glucocorticoid receptor (Homo sapiens), sequence (P04150 whole entry, looked up): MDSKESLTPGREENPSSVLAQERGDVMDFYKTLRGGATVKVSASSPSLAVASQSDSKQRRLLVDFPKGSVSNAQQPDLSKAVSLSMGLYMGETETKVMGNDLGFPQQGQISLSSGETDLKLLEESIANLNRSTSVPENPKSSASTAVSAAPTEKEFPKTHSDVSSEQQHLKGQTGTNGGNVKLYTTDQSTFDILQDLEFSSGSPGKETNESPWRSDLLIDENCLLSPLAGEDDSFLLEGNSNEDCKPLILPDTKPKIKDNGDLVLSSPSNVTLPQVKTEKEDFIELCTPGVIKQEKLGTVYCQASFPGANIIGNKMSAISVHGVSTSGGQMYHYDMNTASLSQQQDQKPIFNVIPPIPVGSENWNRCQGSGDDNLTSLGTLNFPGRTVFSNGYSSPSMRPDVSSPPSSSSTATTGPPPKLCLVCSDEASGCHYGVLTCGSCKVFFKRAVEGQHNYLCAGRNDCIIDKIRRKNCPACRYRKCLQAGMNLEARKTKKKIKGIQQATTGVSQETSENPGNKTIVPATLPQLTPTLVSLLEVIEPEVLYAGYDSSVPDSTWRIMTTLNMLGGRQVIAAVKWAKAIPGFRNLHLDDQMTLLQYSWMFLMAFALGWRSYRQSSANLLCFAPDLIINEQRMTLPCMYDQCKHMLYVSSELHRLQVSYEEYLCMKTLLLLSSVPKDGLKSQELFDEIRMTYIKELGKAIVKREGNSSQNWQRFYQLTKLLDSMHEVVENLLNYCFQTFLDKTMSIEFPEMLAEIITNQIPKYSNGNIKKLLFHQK
Cytochrome P450 3A4 (Homo sapiens), sequence (P08684 whole entry, looked up): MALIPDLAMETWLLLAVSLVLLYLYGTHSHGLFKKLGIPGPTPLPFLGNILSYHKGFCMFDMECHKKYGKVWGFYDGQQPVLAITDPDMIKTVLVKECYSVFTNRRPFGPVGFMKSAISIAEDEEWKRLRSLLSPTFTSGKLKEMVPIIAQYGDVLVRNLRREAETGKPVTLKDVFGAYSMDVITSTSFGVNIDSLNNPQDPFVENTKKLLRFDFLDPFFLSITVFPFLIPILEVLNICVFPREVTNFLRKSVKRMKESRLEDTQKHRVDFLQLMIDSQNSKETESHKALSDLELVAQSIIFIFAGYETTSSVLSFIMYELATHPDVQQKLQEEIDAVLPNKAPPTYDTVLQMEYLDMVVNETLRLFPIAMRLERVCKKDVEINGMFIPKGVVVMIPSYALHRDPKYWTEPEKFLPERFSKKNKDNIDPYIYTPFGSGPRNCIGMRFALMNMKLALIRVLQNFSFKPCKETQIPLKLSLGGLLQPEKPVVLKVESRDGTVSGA
Lysosomal acid glucosylceramidase (Homo sapiens), sequence (P04062 whole entry, looked up): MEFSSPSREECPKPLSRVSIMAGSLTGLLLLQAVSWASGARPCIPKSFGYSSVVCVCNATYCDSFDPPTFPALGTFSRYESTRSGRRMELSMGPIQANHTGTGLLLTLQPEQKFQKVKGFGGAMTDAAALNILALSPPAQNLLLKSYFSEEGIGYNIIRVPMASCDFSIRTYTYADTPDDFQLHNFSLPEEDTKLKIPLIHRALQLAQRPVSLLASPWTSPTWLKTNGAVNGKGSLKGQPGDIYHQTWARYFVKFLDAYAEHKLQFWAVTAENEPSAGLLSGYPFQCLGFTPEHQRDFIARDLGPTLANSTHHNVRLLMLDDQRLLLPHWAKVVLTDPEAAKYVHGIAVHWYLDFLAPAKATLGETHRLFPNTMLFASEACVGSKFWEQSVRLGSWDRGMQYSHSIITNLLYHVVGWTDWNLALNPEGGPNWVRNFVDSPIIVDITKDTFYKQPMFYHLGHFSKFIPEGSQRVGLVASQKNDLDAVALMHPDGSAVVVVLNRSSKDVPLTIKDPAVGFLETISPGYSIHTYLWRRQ
3',5'-cyclic-AMP phosphodiesterase 4B (Homo sapiens), sequence (Q07343 whole entry, looked up): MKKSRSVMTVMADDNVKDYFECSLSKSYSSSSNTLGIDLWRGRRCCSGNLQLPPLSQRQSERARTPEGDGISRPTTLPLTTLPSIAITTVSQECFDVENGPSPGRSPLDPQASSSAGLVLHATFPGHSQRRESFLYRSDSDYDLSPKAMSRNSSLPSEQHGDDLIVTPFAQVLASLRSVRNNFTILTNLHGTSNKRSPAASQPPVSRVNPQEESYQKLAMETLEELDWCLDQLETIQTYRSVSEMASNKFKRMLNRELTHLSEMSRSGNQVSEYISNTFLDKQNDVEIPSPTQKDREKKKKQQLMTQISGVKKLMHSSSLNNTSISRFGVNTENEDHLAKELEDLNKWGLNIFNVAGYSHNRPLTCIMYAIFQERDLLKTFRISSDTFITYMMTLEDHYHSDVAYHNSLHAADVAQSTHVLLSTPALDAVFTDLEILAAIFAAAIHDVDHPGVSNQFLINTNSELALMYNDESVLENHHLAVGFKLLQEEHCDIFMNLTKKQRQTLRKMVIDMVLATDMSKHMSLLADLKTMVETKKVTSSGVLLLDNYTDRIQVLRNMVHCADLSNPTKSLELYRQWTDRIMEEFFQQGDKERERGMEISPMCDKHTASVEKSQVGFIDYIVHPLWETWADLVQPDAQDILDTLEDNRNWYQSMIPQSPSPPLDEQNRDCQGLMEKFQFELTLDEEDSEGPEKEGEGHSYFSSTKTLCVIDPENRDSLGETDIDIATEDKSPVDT
Cytochrome P450 2C19 (Homo sapiens), sequence (P33261 whole entry, looked up): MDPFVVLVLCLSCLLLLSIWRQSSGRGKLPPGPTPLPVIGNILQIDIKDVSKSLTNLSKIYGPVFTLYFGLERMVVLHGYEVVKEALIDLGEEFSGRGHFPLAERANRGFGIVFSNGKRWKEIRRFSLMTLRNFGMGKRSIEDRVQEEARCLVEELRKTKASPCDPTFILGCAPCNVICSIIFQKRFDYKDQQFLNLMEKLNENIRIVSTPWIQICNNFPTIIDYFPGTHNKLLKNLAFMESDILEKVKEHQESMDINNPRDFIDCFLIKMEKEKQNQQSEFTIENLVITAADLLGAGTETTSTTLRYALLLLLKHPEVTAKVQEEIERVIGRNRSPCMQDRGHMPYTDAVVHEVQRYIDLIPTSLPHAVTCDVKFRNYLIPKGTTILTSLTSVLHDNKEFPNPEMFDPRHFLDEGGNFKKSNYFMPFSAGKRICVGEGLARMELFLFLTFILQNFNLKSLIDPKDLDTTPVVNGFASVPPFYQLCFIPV

For `CSC1(SC2=NCCN2)SC2(NCCN2)S1`, the Potency is over 11.4 µM in [1]; 0.398 µM (active) in [3]; over 46 µM in test [6]; over 9.22 µM in test [7]; 1.26 µM (active) in [10]; 3.98 µM (active) in test [12]. Moreover, the Potency in test [13] was 1.58 µM (active). For the same molecule, the values for the activity change, negative = inhibition in test [2] and in test [4] were -0.329% and -0.372%, respectively. Further, the activity, negative = inhibition in test [5] is 5.32%. In addition, the Potency result in test [8], in [9] and in test [11] was “inactive” in each case.
In the case of `Nc1nc(SC/C=C\c2ccccc2)c2[nH]cnc2n1`, the Potency was over 11.4 µM in test [1]; 5.01 µM (active) in test [3]; over 46 µM in [6]; over 9.22 µM in test [7]; 2.51 µM (active) in test [10]; 1.58 µM (active) in test [13]. Further, the activity change, negative = inhibition in [2] was 6.66%; in test [4], 24.8%. Further, in test [5], the activity, negative = inhibition is 1.2%. The Potency entry in [8], in test [9] and in test [11] was “inactive” in each case.
`c1cncc(-c2cc(-c3cc(-c4cccnc4)n[nH]3)[nH]n2)c1`: the Potency in test [1] is over 11.4 µM; in test [3] it was 0.501 µM (active); in [6], over 46 µM; in test [7] it was over 9.22 µM. Also, the values for the activity change, negative = inhibition in test [2] and in test [4] were 4.4% and 14%, respectively. Further, the activity, negative = inhibition in test [5] is -1.32%. Also, the Potency result in [8], in [9] and in test [11] was “inactive” each time.
On to `N/N=C1/c2ccccc2N[C@H]1OC(=O)Nc1cccc(Cl)c1`, for which the Potency in test [1] is over 11.4 µM; in test [3] it was 0.794 µM (active); in test [6], over 46 µM; in [7], over 9.22 µM. Besides, the activity change, negative = inhibition was -17.3% in test [2] and -19.2% in test [4]. Besides, in test [5], the activity, negative = inhibition is -0.394%. The Potency result in test [8], in [9] and in test [11] was “inactive” each time.
As for `O=C(NNS(=O)(=O)c1ccccc1)c1cccnc1`, the Potency is over 11.4 µM in test [1], over 46 µM in test [6] and over 9.22 µM in test [7]. Besides, the activity change, negative = inhibition in test [2] is 16.3%; in test [3] it was 2.2% [at 2.29 µM]; in [4], 7.27%. For the same molecule, the activity, negative = inhibition in test [5] is 2.24%. Besides, the Potency entry in test [8], in test [9] and in [11] was “inactive” each time.
With `CC(C)C[C@@H](N)C(=O)Nc1ccc2ccccc2c1`, the Potency is over 11.4 µM in test [1], 1.58 µM (active) in test [3], over 46 µM in test [6] and over 9.22 µM in [7]. Moreover, the activity change, negative = inhibition in test [2] was 9.25%; in [4], 8.34%. The activity, negative = inhibition in [5] was -2.09%. In addition, the Potency entry in test [8], in test [9] and in test [11] was “inactive” in each case.
Turning to `CC(C)(C)CC(C)(C)c1ccc(O)c(C[N+](C)(C)[O-])c1`, the Potency in test [1] was over 11.4 µM; in test [6], over 46 µM; in [7] it was over 9.22 µM. The activity change, negative = inhibition in test [2] is 0.484%; in [3], -17.9% [at 2.29 µM]; in test [4], 17.3%. Also, the activity, negative = inhibition in [5] was 0.425%. In addition, the Potency result in [8], in test [9] and in [11] was “inactive” in each case.
Take `COc1c(O)ccc2c1CN1CCc3cc4c(cc3[C@@H]1C2)OCO4`: the Potency in test [1] was over 11.4 µM; in test [3] it was 0.501 µM (active); in test [6], over 46 µM; in [7], over 9.22 µM; in [12], 0.158 µM (active). For the same molecule, the figures for the activity change, negative = inhibition in test [2] and in [4] were -4.62% and -25.2%, respectively. Further, the activity, negative = inhibition in test [5] is 7.58%. Besides, the Potency result in test [8], in [9] and in test [11] was “inactive” in each case.
Consider `CC(C)(C)CC(C)(C)c1cc(O)c(O)c(CN2CCCCC2)c1`, for which the Potency in [1] is over 11.4 µM; in test [6] it was over 46 µM; in test [7] it was over 9.22 µM. Further, the activity change, negative = inhibition in [2] was 0.737%; in [4], -28.7%. Further, the Potency entry in [3], in test [8], in [9] and in test [11] was “inactive” each time. Moreover, in test [5], the activity, negative = inhibition was 3.86%.
Regarding `Cc1ccc2nc(CC(=O)c3ccc4ccccc4c3)c(=O)[nH]c2c1`, the Potency in test [1] was over 11.4 µM; in [3], 2 µM (active); in [6] it was over 46 µM; in [7], over 9.22 µM. In addition, the activity change, negative = inhibition in test [2] was 6.36%; in test [4] it was -17.8%. Also, the activity, negative = inhibition in test [5] was 12.1%. In addition, the Potency entry in test [8], in test [9] and in [11] was “inactive” throughout.
Consider `O=C(O)c1cc(-c2ccncc2)nc2ccccc12`, for which the Potency is over 11.4 µM in [1], over 46 µM in test [6] and over 9.22 µM in test [7]. In addition, the values for the activity change, negative = inhibition in test [2] and in test [4] were 3.07% and -5.13%, respectively. Besides, the Potency entry in test [3], in test [8], in test [9] and in test [11] was “inactive” throughout. Also, in [5], the activity, negative = inhibition is -5.62%.
For `COc1ccc(Oc2ncc3nc(C)c(=O)n(-c4ccc(OC)cc4)c3n2)cc1`, the Potency was over 11.4 µM in test [1], 15.8 µM (active) in test [3], over 9.22 µM in [6] and over 46 µM in [7]. For the same molecule, the values for the activity change, negative = inhibition in test [2] and in test [4] were -21.8% and -15.1%, respectively. Further, the activity, negative = inhibition in [5] is -16.4%. In addition, the Potency entry in test [8], in test [9] and in test [11] was “inactive” throughout.
Regarding `NC(N)=N/N=C(/c1ccccc1)c1ccc(O)cc1O`, the Potency in [1] was over 11.4 µM; in test [3] it was 3.16 µM (active); in test [6] it was over 46 µM; in [7] it was over 9.22 µM; in [12] it was 1.26 µM (active). Further, the activity change, negative = inhibition was -6.42% in [2] and 5.67% in test [4]. The activity, negative = inhibition in test [5] is 6.43%. For the same molecule, the Potency result in test [8], in test [9] and in test [11] was “inactive” each time.
`COCCn1c(=O)c(-c2ccccc2)nc2cnc(Oc3ccccc3)nc21`: the Potency in test [1] was over 11.4 µM; in test [3] it was 1.58 µM (active); in test [6], over 9.22 µM; in test [7], over 46 µM. The activity change, negative = inhibition was -29.9% in test [2] and -6.49% in test [4]. In [5], the activity, negative = inhibition was -4.14%. For the same molecule, the Potency result in test [8], in [9] and in [11] was “inactive” throughout.
